Results reported in article PMC7862700, “An all-to-all approach to the identification of sequence-specific readers for epigenetic DNA modifications on cytosine”.

Assays:
Assay in all cases: DAPPL (digital affinity profiling via proximity ligation, sequencing); 10 mM Tris-HCl pH 7.5, 50 mM NaCl, 1 mM DTT, 4% glycerol, room temperature, 30 min; GST-TFs on glutathione beads, 16-mer random dsDNA library, 0.1% formaldehyde crosslink after washing; high values mean tight binding
Conditions in all cases: protein: recombinant; tags: N-terminal GST; dsDNA, one strand shown
FLI1 = biological target: T1, FLI1 (Homo sapiens, UniProt Q01543 1-452)
T1 sequence: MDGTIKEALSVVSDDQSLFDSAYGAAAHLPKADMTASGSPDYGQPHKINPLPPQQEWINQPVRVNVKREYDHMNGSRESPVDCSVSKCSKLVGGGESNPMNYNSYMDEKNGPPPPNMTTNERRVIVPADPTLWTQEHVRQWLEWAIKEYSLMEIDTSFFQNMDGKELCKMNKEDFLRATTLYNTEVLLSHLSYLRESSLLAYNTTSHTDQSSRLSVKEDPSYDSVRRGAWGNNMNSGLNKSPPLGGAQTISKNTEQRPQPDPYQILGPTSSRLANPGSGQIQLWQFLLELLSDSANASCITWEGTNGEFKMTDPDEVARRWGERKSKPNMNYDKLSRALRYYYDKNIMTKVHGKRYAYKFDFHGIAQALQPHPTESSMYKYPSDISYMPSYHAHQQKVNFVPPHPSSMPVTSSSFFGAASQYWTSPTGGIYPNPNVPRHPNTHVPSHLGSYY
Outline: (§1)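 Pools were built from human transcription factors expressed in yeast as GST fusions, captured on glutathione beads and DNA-barcoded, along with a tag-only sample. Incubation with 200 nmole of a 16-mer random double-stranded DNA library lasted 30 min at room temperature in Tris/NaCl/DTT/glycerol buffer, and was followed by washing, 0.1% formaldehyde crosslinking, proximity ligation, PCR amplification and Illumina NextSeq500 sequencing. Binding signal is the quotient of each hexamer's read frequency for a factor and its frequency for the tag-only sample.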

GABPA = biological target: T2, GABPA (Homo sapiens, UniProt Q06546 1-454)
T2 sequence: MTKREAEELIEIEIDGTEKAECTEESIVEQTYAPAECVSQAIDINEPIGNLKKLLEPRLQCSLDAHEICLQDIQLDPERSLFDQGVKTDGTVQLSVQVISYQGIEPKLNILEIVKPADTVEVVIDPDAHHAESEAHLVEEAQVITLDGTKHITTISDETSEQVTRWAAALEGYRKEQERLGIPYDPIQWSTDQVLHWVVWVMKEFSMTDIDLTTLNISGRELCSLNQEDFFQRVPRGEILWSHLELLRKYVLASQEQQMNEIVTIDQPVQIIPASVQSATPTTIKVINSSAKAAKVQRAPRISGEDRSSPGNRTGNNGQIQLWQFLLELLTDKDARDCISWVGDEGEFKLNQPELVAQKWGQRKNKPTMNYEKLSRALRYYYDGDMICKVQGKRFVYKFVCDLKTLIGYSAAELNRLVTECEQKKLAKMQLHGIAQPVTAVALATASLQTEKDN
Outline: as §1

ELF1 = ELF1 (Homo sapiens, UniProt P32519 1-619)
Outline: as §1

EHF = biological target: T3, EHF (Homo sapiens, UniProt Q9NZC4 1-300)
T3 sequence: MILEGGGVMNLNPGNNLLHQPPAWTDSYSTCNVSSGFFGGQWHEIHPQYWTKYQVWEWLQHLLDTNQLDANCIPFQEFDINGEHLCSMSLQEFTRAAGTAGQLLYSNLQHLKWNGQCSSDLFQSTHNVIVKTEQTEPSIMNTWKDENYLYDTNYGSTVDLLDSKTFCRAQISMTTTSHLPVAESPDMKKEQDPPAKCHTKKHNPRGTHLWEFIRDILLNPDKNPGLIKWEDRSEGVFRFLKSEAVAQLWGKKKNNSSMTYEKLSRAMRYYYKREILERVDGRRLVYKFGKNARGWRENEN
Outline: as §1

SPIB = SPIB (Homo sapiens, UniProt Q01892 1-262)
Outline: as §1

ELK3 = biological target: T4, ELK3 (Homo sapiens, UniProt P41970 1-407)
T4 sequence: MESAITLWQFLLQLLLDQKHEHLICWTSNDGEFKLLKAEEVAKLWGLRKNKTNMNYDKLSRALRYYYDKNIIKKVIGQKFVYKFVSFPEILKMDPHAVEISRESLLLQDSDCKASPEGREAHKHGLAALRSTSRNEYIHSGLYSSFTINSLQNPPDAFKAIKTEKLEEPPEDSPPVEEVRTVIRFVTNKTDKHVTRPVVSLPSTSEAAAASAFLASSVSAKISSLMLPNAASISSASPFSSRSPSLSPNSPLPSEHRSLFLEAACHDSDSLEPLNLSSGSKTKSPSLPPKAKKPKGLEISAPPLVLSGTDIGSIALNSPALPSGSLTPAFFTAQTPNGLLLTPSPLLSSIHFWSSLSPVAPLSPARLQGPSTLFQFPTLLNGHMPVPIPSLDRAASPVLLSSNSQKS
Outline: as §1

ETV5 = ETV5 (Homo sapiens, UniProt P41161 1-510)
Outline: as §1

ELF4 = ELF4 (Homo sapiens, UniProt Q99607 1-663)
Outline: as §1

ETV2 = biological target: T5, ETV2 (Homo sapiens, UniProt O00321 1-342)
T5 sequence: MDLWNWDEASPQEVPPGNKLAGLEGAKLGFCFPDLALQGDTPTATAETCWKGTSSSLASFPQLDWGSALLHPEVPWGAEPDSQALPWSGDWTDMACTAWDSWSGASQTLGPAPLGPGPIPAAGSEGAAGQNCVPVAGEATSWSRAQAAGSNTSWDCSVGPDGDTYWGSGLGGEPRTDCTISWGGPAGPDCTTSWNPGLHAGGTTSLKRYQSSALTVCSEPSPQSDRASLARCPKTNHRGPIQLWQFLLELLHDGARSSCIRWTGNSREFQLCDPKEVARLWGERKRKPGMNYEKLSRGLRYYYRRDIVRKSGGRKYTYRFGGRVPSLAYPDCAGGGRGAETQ
Outline: as §1

ELF3 = biological target: T6, ELF3 (Homo sapiens, UniProt P78545 1-371)
T6 sequence: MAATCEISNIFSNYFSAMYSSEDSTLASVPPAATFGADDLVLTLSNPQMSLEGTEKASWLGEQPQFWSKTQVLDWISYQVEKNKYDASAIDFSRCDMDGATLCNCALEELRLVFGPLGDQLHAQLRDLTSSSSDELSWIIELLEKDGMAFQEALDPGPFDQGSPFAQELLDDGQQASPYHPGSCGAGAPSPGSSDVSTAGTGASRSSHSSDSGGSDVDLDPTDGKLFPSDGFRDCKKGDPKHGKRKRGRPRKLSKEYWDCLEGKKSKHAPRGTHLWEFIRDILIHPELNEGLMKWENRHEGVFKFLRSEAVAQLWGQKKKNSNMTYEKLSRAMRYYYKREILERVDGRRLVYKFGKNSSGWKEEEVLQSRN
Outline: as §1

ERF = biological target: T7, ERF (Homo sapiens, UniProt P50548 1-548)
T7 sequence: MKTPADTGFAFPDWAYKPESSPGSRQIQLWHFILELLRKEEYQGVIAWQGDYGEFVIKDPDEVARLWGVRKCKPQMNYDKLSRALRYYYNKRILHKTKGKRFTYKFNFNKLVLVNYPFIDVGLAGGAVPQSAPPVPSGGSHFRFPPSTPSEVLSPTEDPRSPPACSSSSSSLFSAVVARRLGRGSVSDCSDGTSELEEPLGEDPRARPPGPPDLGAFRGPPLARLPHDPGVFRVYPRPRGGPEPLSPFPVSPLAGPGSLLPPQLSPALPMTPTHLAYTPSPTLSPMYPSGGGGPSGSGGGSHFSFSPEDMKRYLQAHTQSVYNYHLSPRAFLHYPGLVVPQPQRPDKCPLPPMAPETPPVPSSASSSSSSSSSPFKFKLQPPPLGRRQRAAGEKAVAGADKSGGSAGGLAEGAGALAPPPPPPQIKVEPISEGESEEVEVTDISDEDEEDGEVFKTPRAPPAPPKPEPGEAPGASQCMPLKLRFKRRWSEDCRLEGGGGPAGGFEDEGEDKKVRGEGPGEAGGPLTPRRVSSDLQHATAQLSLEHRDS
Outline: as §1

ETS2 = biological target: T8, ETS2 (Homo sapiens, UniProt P15036 1-469)
T8 sequence: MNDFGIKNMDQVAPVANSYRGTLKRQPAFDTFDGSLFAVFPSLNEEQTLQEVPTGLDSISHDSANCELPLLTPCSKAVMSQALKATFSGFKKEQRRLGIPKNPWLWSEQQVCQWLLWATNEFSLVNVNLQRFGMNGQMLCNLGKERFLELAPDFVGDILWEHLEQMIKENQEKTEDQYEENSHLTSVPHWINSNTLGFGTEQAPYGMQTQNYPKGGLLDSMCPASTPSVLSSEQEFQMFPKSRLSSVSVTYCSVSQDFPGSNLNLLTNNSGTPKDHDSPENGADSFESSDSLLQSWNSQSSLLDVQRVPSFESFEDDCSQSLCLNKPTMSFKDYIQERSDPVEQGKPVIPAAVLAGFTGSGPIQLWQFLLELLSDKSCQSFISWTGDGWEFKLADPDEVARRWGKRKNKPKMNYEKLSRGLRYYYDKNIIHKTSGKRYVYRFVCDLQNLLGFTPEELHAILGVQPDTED
Outline: as §1

ETV7 = biological target: T9, ETV7 (Homo sapiens, UniProt Q9Y603 1-341)
T9 sequence: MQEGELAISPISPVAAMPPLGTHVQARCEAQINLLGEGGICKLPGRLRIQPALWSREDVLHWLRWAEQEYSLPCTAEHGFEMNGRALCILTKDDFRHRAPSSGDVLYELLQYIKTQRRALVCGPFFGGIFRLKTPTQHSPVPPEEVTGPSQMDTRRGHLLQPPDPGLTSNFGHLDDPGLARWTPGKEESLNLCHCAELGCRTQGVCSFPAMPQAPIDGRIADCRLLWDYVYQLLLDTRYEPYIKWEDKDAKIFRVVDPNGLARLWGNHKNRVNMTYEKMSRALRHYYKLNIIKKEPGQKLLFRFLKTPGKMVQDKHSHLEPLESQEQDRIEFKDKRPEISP
Outline: as §1

ETV6 = ETV6 (Homo sapiens, UniProt P41212 1-452)
Outline: as §1

Chain of ELF4 (Q99607 whole entry): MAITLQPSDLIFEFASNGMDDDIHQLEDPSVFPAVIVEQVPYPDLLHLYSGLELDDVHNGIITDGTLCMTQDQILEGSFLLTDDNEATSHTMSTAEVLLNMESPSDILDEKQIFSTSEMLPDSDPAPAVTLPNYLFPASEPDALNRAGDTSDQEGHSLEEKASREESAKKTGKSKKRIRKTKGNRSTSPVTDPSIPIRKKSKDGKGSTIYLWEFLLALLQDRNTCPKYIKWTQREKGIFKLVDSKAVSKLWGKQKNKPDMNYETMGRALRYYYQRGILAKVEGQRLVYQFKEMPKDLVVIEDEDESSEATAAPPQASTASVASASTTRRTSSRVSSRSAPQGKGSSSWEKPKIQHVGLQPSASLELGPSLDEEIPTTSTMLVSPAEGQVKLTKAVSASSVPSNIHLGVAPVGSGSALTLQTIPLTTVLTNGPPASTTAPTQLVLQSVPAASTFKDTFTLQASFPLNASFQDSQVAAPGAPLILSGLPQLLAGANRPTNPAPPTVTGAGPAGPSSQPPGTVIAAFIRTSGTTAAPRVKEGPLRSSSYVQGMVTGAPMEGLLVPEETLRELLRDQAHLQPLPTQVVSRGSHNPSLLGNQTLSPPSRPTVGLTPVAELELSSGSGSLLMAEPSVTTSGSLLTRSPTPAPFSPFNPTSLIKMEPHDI
Chain of ELF1 (P32519 whole entry): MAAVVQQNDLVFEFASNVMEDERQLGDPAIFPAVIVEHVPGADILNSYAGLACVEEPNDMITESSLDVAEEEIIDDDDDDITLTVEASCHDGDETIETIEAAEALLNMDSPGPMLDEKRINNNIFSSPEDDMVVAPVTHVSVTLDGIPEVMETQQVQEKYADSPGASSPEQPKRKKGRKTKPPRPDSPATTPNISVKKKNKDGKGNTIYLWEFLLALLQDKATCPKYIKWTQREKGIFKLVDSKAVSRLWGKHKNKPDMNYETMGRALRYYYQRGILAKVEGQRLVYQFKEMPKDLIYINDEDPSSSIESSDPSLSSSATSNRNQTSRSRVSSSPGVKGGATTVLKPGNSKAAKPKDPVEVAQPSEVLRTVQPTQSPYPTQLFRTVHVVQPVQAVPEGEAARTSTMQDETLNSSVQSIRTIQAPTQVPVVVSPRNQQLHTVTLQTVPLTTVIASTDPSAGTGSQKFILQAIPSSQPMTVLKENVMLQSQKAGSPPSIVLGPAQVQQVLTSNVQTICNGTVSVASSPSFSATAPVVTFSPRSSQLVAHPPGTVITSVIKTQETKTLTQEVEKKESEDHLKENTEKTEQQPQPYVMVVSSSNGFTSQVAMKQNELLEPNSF
Chain of ETV6 (P41212 whole entry): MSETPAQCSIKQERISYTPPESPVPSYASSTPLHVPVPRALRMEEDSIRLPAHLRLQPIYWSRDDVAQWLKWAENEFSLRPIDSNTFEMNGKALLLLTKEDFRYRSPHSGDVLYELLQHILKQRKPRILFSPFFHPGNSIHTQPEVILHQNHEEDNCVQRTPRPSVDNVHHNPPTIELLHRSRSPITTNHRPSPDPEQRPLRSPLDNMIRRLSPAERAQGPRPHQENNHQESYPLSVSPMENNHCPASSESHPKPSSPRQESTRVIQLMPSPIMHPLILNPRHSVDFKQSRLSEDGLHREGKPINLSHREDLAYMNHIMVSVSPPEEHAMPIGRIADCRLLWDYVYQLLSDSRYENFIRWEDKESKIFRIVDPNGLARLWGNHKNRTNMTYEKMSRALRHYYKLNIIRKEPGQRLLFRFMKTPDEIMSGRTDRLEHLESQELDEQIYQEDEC
Chain of SPIB (Q01892 whole entry): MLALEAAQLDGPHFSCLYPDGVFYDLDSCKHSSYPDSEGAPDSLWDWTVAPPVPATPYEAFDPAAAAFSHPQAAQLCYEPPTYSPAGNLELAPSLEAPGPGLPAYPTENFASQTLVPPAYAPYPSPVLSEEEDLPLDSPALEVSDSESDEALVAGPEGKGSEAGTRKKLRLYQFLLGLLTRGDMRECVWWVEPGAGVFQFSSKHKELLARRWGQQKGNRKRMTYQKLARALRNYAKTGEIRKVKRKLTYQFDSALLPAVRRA
Chain of ETV5 (P41161 whole entry): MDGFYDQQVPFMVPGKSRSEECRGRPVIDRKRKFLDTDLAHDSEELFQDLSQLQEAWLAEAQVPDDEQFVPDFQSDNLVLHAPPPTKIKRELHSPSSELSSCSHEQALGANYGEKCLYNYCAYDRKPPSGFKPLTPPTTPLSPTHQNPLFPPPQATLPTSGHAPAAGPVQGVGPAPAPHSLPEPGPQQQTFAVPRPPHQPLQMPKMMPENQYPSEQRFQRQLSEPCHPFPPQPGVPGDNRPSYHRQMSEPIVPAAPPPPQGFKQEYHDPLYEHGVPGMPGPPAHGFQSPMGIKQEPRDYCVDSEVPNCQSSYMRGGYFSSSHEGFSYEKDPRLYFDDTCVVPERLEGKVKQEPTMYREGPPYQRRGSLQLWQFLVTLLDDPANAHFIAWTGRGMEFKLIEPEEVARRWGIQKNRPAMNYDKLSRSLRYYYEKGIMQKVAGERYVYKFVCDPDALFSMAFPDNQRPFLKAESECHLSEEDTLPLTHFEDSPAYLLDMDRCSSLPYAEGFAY

**Q.** With ACATAG as the sequence, how does the binding signal (FLI1) read?
**A.** Its binding signal is 1.12 fold enrichment (6-mer frequency, TF over GST control).

**Q.** What about the binding signal (GABPA) of the same sequence?
**A.** The binding signal was 1.03 fold enrichment (6-mer frequency, TF over GST control).

**Q.** What about the binding signal (ELF1) of the same sequence?
**A.** The binding signal was 1.07 fold enrichment (6-mer frequency, TF over GST control).

**Q.** And the binding signal (EHF)?
**A.** Its binding signal is 1.07 fold enrichment (6-mer frequency, TF over GST control).

**Q.** And the binding signal (SPIB)?
**A.** The binding signal was 1.01 fold enrichment (6-mer frequency, TF over GST control).

**Q.** And the binding signal (ELK3)?
**A.** The binding signal was 1.07 fold enrichment (6-mer frequency, TF over GST control).

**Q.** What about the binding signal (ETV5) of the same sequence?
**A.** Its binding signal is 1.08 fold enrichment (6-mer frequency, TF over GST control).

**Q.** And the binding signal (ELF4)?
**A.** Its binding signal is 1.04 fold enrichment (6-mer frequency, TF over GST control).

**Q.** And the binding signal (ETV2)?
**A.** The binding signal was 1.11 fold enrichment (6-mer frequency, TF over GST control).

**Q.** And the binding signal (ELF3)?
**A.** The binding signal was 1.14 fold enrichment (6-mer frequency, TF over GST control).

**Q.** What about the binding signal (ERF) of the same sequence?
**A.** Its binding signal is 1.11 fold enrichment (6-mer frequency, TF over GST control).

**Q.** What about the binding signal (ETS2) of the same sequence?
**A.** Its binding signal is 1.05 fold enrichment (6-mer frequency, TF over GST control).

**Q.** And the binding signal (ETV7)?
**A.** The binding signal was 1.13 fold enrichment (6-mer frequency, TF over GST control).

**Q.** What about the binding signal (ETV6) of the same sequence?
**A.** The binding signal was 1.07 fold enrichment (6-mer frequency, TF over GST control).
